Fam108B inh: blocks mouse Fam108B hydrolase in RBBP9 counter-screen; actives 0.33% (n = 300,000); recombinant Fam108B, FP-Rh probe fluorescence polarization; inhibition, % at 9.51 µM;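 active = inhibition above the screen mean inhibition plus 3 SD, computed separately per campaign, cut at about 18% in these data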;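 also: inhibitors lower polarization as less probe binds the enzyme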
LYPLA1 inh: blocks human lysophospholipase 1, a PME1 counter-screen. recombinant LYPLA1, FP-Rh probe fluorescence polarization. inhibition, % at 5.9 µM. actives 0.16% (n = 320,000). AID 2174;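 active = inhibition above the mean of all tested compounds plus 3 SD, set per campaign, cut at about 14% in these data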;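 also: inhibitors block serine hydrolase probe labeling of LYPLA1 so polarization falls; 0% = enzyme with DMSO and 100% = wells lacking LYPLA1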
Target sequence (O75608 whole entry, looked up): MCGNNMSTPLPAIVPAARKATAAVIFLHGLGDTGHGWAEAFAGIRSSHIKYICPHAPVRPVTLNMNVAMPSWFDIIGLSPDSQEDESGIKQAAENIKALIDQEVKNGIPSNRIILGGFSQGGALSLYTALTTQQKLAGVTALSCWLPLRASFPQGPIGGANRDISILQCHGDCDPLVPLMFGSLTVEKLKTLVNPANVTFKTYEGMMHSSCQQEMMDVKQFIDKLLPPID
LYPLA2 inh: LYPLA2 (human) inhibition in PME1 counter-screen; AID 2177; inhibition, % at 5.9 µM; actives 0.38% (n = 320,000); O95372; recombinant LYPLA2, FP-Rh probe fluorescence polarization;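 active = inhibition above the screen-wide mean plus 3 SD, limit set per campaign, cut at about 26% in these data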;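 also: 0% = LYPLA2 with DMSO and 100% = wells lacking LYPLA2 enzyme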
PP5 inh: blocks human protein phosphatase 5 activity; purified PP5c, OMFP substrate fluorescence; inhibition, % at 6.7 µM; P53041; actives 0.18% (n = 320,000);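 active = inhibition above the campaign's mean inhibition across all tested compounds plus 3 SD, cut at about 9.5% in these data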;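 also: 0% = DMSO only and 100% = 100 µM cantharidin control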
PME-1 inh: blocks human protein phosphatase methylesterase 1 | Q9Y570 | recombinant PME-1, FP-Rh probe fluorescence polarization | inhibition, % at 5.9 µM | actives 0.53% (n = 320,000);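 active = inhibition above the campaign mean of all compounds plus 3 SD, cut at about 26% in these data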;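 also: competitive labeling of PME-1 active site by serine hydrolase directed probe; 0% = PME-1 with DMSO and 100% = wells lacking PME-1 enzyme; inhibitors block probe labeling so polarization falls and inhibition rises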
PP1 inh: counter-screen for PP5 inhibitors: inhibitors of human PP1-alpha; actives 0.9% (n = 320,000); inhibition, % at 6.7 µM; purified PP1alpha, OMFP fluorescence; AID 2235; P62136;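 active = inhibition above the mean inhibition of all tested compounds plus 3 SD, computed separately for each screening campaign, cut at about 15% in these data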
Target sequence (P62136 whole entry, looked up): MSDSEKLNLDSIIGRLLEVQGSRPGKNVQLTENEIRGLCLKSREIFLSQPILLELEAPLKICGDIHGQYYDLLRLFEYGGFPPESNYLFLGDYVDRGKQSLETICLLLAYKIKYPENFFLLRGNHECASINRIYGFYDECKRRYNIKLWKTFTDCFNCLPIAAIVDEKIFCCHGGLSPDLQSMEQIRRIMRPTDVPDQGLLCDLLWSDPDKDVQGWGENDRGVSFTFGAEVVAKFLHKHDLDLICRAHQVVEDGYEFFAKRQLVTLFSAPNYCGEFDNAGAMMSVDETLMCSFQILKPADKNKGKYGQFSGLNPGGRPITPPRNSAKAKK
LYPLA2 conf: LYPLA2 (human) inhibition, confirmation counter-screen | recombinant LYPLA2, FP-Rh probe fluorescence polarization | inhibition, % at 5.9 µM | shares compounds with LYPLA2 inh | actives 72% (n = 1,100);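 active = mean inhibition across replicates above the hit cutoff set in the primary screen, cut at about 26% in these data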;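 also: blocked labeling of the enzyme by serine hydrolase FP-Rh probe lowers polarization; 0% = enzyme with DMSO and 100% = wells lacking LYPLA2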
PP1 confirm: human PP1 phosphatase inhibition, confirmation. purified PP1alpha, OMFP substrate fluorescence. shares compounds with PP1 inh. inhibition, % at 6.7 µM. AID 2358. actives 52% (n = 1,900);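 active = mean PP1 inhibition above a set limit taken from the earlier primary screen, cut at about 15% in these data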
PP5 counter: counter-screen for PP1 inhibitors: human PP5 phosphatase inhibition. shares compounds with PP1 inh. purified PP5c, OMFP fluorescence. inhibition, % at 6.7 µM. actives 4% (n = 1,900);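 active = mean PP5 inhibition over triplicate wells above about 9.5% taken from the earlier PP1 screen, limit read from the data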
Active calls of the source: *; · = not tested or not shown. Most compounds without a hit are left out; they make up all but 1.8% or so of the library.

SMILES	Fam108B inh	LYPLA1 inh	LYPLA2 inh	PP5 inh	PME-1 inh	PP1 inh	PP1 confirm	PP5 counter	others
O=C(COC(=O)c1ccc(O)cc1)c1ccc(S(=O)(=O)N2CCCCC2)cc1	·	4.2	44.3*	4.4	-0.3	-1.0	·	·	LYPLA2 conf=34.7*
Cc1cc(=O)oc2cc(Oc3ccc([N+](=O)[O-])cc3C(F)(F)F)ccc12	-0.3	2.0	43.5*	3.6	8.3	1.4	·	·	LYPLA2 conf=42.1*
CC(=O)c1ccc(N2CCN(C(=O)c3ccc(Cn4c(=S)[nH]c5ccc(N6CCOCC6)cc5c4=O)cc3)CC2)cc1	-0.7	5.8	44.0*	0.9	-0.9	45.4*	29.5*	1.9	LYPLA2 conf=34.4*
CCCCn1c(N)c(N(CCOC)C(=O)c2cc(-c3ccccc3Cl)nc3ccccc23)c(=O)[nH]c1=O	-1.3	0.5	-5.8	1.5	-1.9	-0.4	·	·
Cc1ccc(/C=C2\SC(=O)N(CCNC(=O)C3CSC4(C)CCC(=O)N34)C2=O)cc1 (stereo unspecified)	-0.3	-0.2	0.2	-0.8	-2.3	-2.0	·	·
Cc1ccc(NC(=O)CN(C)C(=O)c2cc(-c3ccco3)nc3ccccc23)cc1	0.5	-3.7	-1.5	1.1	-11.9	28.5*	0.2	-0.8
Cc1cc(C)n(Cc2ccc(C(=O)N/N=C/c3ccc(-c4ccc([N+](=O)[O-])cc4)o3)o2)n1	5.8	4.5	27.7*	3.2	0.9	32.7*	27.8*	-1.2	LYPLA2 conf=27.0*
CC(=O)N1CCN(S(=O)(=O)c2cccc(C(=O)NNC(=O)Cn3nc(C)cc3C)c2)CC1	·	0.4	0.7	-2.8	8.7	-4.8	·	·
CCN1CCN(c2ccc(S(=O)(=O)N3CCOCC3)cc2NC(=O)/C=C/c2ccc([N+](=O)[O-])cc2)CC1	0.6	-1.7	-1.5	4.4	1.0	2.6	·	·
COc1ccc(/C=C2\SC(=S)N(CCCCCC(=O)Nc3cc(C)on3)C2=O)cc1OC	1.3	-4.6	-1.3	1.3	5.3	-0.8	·	·
CCOC(=O)C1=C(C)NC2=C(C1c1ccc([N+](=O)[O-])cc1)S(=O)(=O)c1ccccc12 (stereo unspecified)	-4.7	0.8	41.5*	4.9	4.2	-1.4	·	·	LYPLA2 conf=38.0*
COc1cc(/C=N/NC(=O)/C(=C\c2ccc([N+](=O)[O-])cc2)NC(=O)c2ccccc2)cc(OC)c1O	2.9	-1.6	38.8*	3.7	4.8	3.2	·	·	LYPLA2 conf=41.8*
Cc1nn(Cc2ccc(Cl)cc2Cl)c(C)c1NC(=O)C1C2CCC(O2)C1C(=O)O (stereo unspecified)	-0.4	0.5	-0.6	46.0*	0.6	31.8*	12.3	22.5*
OC(COc1cccc2ccccc12)CN1CCN(c2cccc(Cl)c2)CC1 (stereo unspecified)	3.8	12.9	35.3*	3.7	-1.3	-0.6	·	·	LYPLA2 conf=21.6
O=C(O)C(c1ccccc1)N1C(=O)/C(=C\c2ccc(-c3ccccc3Cl)o2)SC1=S (stereo unspecified)	5.1	6.1	-3.0	-0.5	0.6	27.4*	36.0*	2.7
O=C(N/N=C/c1cc(Br)cc(Br)c1O)c1ccncc1	5.7	2.6	-3.3	1.5	-1.8	-0.5	·	·
Cc1cc(C(=O)NC(C)c2ccccc2)c2cc(F)ccc2n1 (stereo unspecified)	3.1	3.4	28.4*	-1.6	3.0	-0.7	·	·	LYPLA2 conf=13.0
C=CCOC(=O)C(=O)/C=C/c1ccc2c(c1)Cc1ccccc1-2	-14.0	-6.3	-6.6	2.0	-17.8	21.4*	17.7*	0.4
CCN1C(=O)c2ccccc2Sc2ccc(C(=O)NCCCN(CC(C)C)CC(C)C)cc21	-1.0	-2.1	-4.6	0.6	-2.4	-7.3	·	·
COc1cccc(NC(=O)COc2nc3ccccc3nc2C)c1	-2.8	2.2	26.8*	-0.4	-1.2	-0.1	·	·	LYPLA2 conf=31.8*
Clc1ccccc1C1Nc2cccc3cccc(c23)N1	5.9	-0.3	2.0	2.6	12.0	8.2	·	·
O=C(NNC(=O)c1cccnc1SCc1cccc([N+](=O)[O-])c1)c1ccccn1	-1.1	-5.8	-2.8	-0.6	-3.8	20.0*	18.5*	-5.4
CCOC(=O)Cc1cc(=O)n2[nH]c(C)c(-c3ccc(Cl)cc3)c2n1	1.2	-0.1	-1.1	3.2	6.8	24.8*	18.2*	-5.1
C=CCNC(=O)/C(C#N)=C/c1c(N2CCN(c3ccc(OC)cc3)CC2)nc2c(C)cccn2c1=O	7.7	-3.2	8.4	1.1	3.4	8.3	·	·
NS(=O)(=O)c1ccc(CCNC(=O)c2cccc(S(=O)(=O)N3CCCC3)c2)cc1	·	-4.0	-0.8	-2.1	0.1	-1.6	·	·
SMILES	Fam108B inh	LYPLA1 inh	LYPLA2 inh	PP5 inh	PME-1 inh	PP1 inh	PP1 confirm	PP5 counter	others
O=c1ccc(S(=O)(=O)N2CCCC2)cn1Cc1ccc(F)cc1	·	-0.9	-0.8	4.1	-3.1	-0.9	·	·
O=C(CSc1nnc(SCc2ccc(Cl)cc2)s1)N/N=C/c1c[nH]c2ccccc12	3.5	1.4	45.2*	2.1	-2.6	25.1*	31.6*	0.7	LYPLA2 conf=58.4*
CC(C)c1ccc(S(=O)(=O)c2cn(Cc3ccc(F)cc3)c3cc4c(cc3c2=O)OCO4)cc1	0.5	0.9	8.4	0.7	0.2	-2.5	·	·
COc1ccc(C(=O)Nc2nnc(CC(=O)N/N=C/c3ccc(O)cc3O)s2)cc1	-1.2	-9.8	-4.0	1.1	1.0	14.8	·	·
CCN1CCN(Cc2ccc(NC(=O)c3ccc(C)c(NC(=O)C4=NN(c5ccccc5)C(=O)C4)c3)cc2C(F)(F)F)CC1	2.0	-14.5	-5.2	3.3	-7.0	18.4*	1.3	-1.7
N#Cc1cnn2c3c(cnc12)C(=O)N1CCc2ccccc2C1C3 (stereo unspecified)	0.4	9.7	42.4*	-3.3	-0.1	-4.0	·	·	LYPLA2 conf=44.1*
NC(=O)CC(NC(=O)c1ccc(Br)cc1)c1ccc(NCCc2ccc(F)cc2)c([N+](=O)[O-])c1 (stereo unspecified)	-0.2	-4.8	-6.1	-1.4	-1.2	25.1*	25.9*	-1.4
O=C(CN1C(=O)COc2ccc(Cl)cc21)N1CCc2ccccc21	-4.0	-1.9	-1.2	0.7	-0.8	18.0*	10.8	-4.1
CCN(c1cccc(C)c1)S(=O)(=O)c1c(C)[nH]c(C)c1C(=O)N1CCCCC1	3.3	4.2	-0.8	1.3	6.5	-4.6	·	·
Oc1c(C(c2ccccn2)N2CCC(Cc3ccccc3)CC2)cc(Cl)c2cccnc12 (stereo unspecified)	8.9	-2.6	-1.3	4.6	5.1	73.5*	20.3*	1.6

Assay outcomes as filed in PubChem BioAssay.
